For ten compounds, Potency and activity change, negative = inhibition results are on record in PubChem BioAssay (NCATS).

Inconclusive results are not listed. A call without a number means that no potency is given here. Unmarked numbers belong to inactive results. Active and inactive are the calls of the source. Calls follow the shape of the dose curve; as a rule, active = well fitted inhibition curve with a large enough effect; inconclusive = small, poorly fitted or top-dose-only effect; inactive = no such curve, though single readings can be large or run the other way.
Potency is read from the fitted curve at half-maximal effect.

This experiment relates to Zika virus NS2B-NS3 protease (unlinked complex). Briefly: Primary screen GU Rhodamine qHTS for Zika virus inhibitors: Unlinked NS2B-NS3 protease assay (AID 1347159). Also: nearly all actives have a fitted effect of over 60% in size. Conditions: Recombinant ZIKV NS2B-NS3 protease, Rhodamine110 substrate fluorescence; series mostly up to 107 µM. The method, boiled down: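 A qHTS format was used, with compound concentrations ranging up to 114 microM. Each compound was preincubated with 25 nM NS2B-NS3 protease, and the substrate was then added at 1.5 microM. Curves were fitted with a 4-parameter Hill model.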
(In general: qHTS replaces the single test concentration by a dilution series.)
Regarding `CN(CCc1ccc(Nc2ncc(-c3cccnc3)s2)cc1)Cc1ccccc1`, the Potency entry is “inactive”.
Same read-out and setting: next, `C=C(C(=O)OC)C1C(O)CC2(C)C(=O)CCC(O)(CO)C2C1O` (stereo not given): “inactive”; `C=C1CC[C@H]2[C@@](C)(CCC(O)[C@@]2(C)CO)[C@@H]1CCC1=CCOC1=O` (stereo not given in full): “inactive”; `CS(=O)(=O)NCC1CCC(Nc2nc3c(s2)CCSc2ccccc2-3)CC1` (stereo not given): “inactive”.
Regarding `C[C@@H]1O[C@@H](O[C@H]2[C@H](O)[C@@H](O)[C@H](OC3CCC4(C)C5CCC(C)(C(CO)OC6OC(CO)C(O)C(O)C6O)CC5=CCC4C3(C)C)O[C@@H]2CO)[C@H](O)[C@H](O)[C@H]1O` (stereo not given in full), the Potency entry was “inactive”.
`C=C1[C@H](OC(C)=O)[C@H]2[C@@H](OC(C)=O)[C@](C)(OC(C)=O)C[C@]2(OC(C)=O)C(=O)[C@H](C)/C=C/C(C)(C)C(=O)[C@H](OC(=O)C(C)C)[C@H]1OC(C)=O`: the Potency entry is “inactive”.
The same measure, in the same setting: next, `O=S(=O)(NCC1CC1)c1ccc(Nc2nccc(N3CCCc4cc(O)ccc43)n2)cc1`: 39.8 µM (active); `CC(=O)O[C@H]1[C@H](O[C@H]2[C@@H]3C=CO[C@@H](O[C@@H]4O[C@H](CO)[C@@H](O)[C@H](O)[C@H]4O)[C@@H]3[C@@]3(CO)O[C@@H]23)O[C@@H](C)[C@H](OC(=O)/C=C/c2ccccc2)[C@H]1OC(=O)/C=C/c1ccccc1`: “inactive”.
Consider `O=C1N=C(N2CCOCC2)CN1c1ccc(Cl)cc1`, for which the Potency result is “inactive”.
In the case of `C[C@@H]1O[C@@H](O[C@@H]2[C@@H](O[C@@H]3O[C@@H](C)[C@H](O[C@@H]4OC[C@H](O)[C@H](O[C@@H]5OC[C@@H](O)[C@H](O)[C@H]5O)[C@H]4O)[C@@H](O[C@@H]4OC[C@](O)(CO)[C@H]4O)[C@H]3O)[C@H](OC(=O)[C@]34CCC(C)(C)C[C@H]3C3=CCC5[C@@]6(C)C[C@H](O)[C@H](O[C@@H]7O[C@H](CO[C@@H]8OC[C@H](O)[C@H](O)[C@H]8O)[C@@H](O)[C@H](O)[C@H]7O)C(C)(C)C6CC[C@@]5(C)[C@]3(C)C[C@H]4O)OC[C@H]2O)[C@H](O)[C@H](O)[C@H]1O` (stereo not given in full), the activity change, negative = inhibition is 11.8% [at 19.1 µM].
